Experimental findings from PubChem BioAssay (Tox21) are described below.

Values without a mark were called inactive. Records with an inconclusive call do not appear. Active and inactive are the calls of the source. Unless noted, the call rests on the fitted dose curve; in most records, active means well fitted curve in the direction sought with a large enough effect in the repeat runs; inconclusive means weak or mixed curves; inactive means no such curve, though single readings can be large; an effect the other way counts as inactive or inconclusive.

Assay [1] is described as follows: qHTS assay to identify small molecule antagonists of the estrogen related receptor (ERR) signaling pathway from Tox21 library - cell viability counter screen (AID 1224834). Further: nearly all actives have a fitted effect of over 30% in size. The method, boiled down: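 Cytotoxicity of test substances is gauged in the same ERR cells used for the antagonist screen, after 17.5 h of compound treatment at 37 C, by CellTiter-Fluor fluorescence measured after 30 min.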
For orientation: qHTS replaces the single test concentration by a dilution series.

Assay [2] addresses Luciferin 4-monooxygenase (Photinus pyralis) (UniProt P08659). The assay can be described thus: qHTS assay to identify small molecule inhibitors of firefly luciferase (AID 1224835). Further: nearly all actives have a fitted effect of over 25% in size. The essentials:
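Quantitative HTS format; KM concentrations of both substrates. Purified P. pyralis FLuc activity quantified from luminescence images.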

Assay [3] in a line: qHTS assay to identify small molecule agonists of the constitutive androstane receptor (CAR) signaling pathway - cell viability counter screen (AID 1224836). Further: nearly all actives have a fitted effect of over 45% in size. The method, boiled down:
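HepG2-CYP2B6-hCAR, 2500 cells/well, 4 h pre-incubation; cpd 15 conc + PK11195 0.75 uM final; 23 h, 37 C/5% CO2; CellTiter-Fluor, fluorescence.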

Assay [4] can be described thus: qHTS assay to identify small molecule antagonists of the constitutive androstane receptor (CAR) signaling pathway - cell viability counter screen (AID 1224837). Further: nearly all actives have a fitted effect of over 45% in size. The method, boiled down:
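Multiplexed cytotoxicity read-out for the CAR antagonist screen: double-stable HepG2-CYP2B6-hCAR cells co-treated with 50 nM CITCO (final) and compound over 15 concentrations, incubated 23 hr, then assessed by CellTiter-Fluor fluorescence.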

Assay [5] deals with Nuclear receptor subfamily 1 group I member 3 (Homo sapiens) (UniProt Q14994). Kind of assay: qHTS assay to identify small molecule antagonists of the constitutive androstane receptor (CAR) signaling pathway (AID 1224838). Further: nearly all actives have a fitted effect of over 40% in size. The method, boiled down: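 Compounds were titrated across 15 concentrations onto HepG2 cells double-stably expressing hCAR and a CYP2B6-2.2kb reporter, together with 50 nM CITCO (final). After 24 h at 37 C, luciferase activity was measured by luminescence.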

Assay [6] shares this target. Kind of assay: qHTS assay to identify small molecule agonists of the constitutive androstane receptor (CAR) signaling pathway (AID 1224839). Further: nearly all actives have a fitted effect of over 15% in size. The essentials:
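HepG2-CYP2B6-hCAR cells, 2500/well, 4 h pre-incubation; compounds 15 conc.; PK11195 0.75 uM final; 24 h, 37 C/5% CO2; ONE-Glo luciferase read.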

The nature of assay [7]: qHTS assay to identify small molecule antagonists of the estrogen related receptor signaling pathway with the pleiotropic PPARgamma coactivator (PGC) from Tox21 10K library - cell viability counter screen (AID 1224840; active means well fitted cell-killing curve with a large enough effect in the repeat runs, not every such curve was filed as active; further: nearly all actives have a fitted effect of over 40% in size). The essentials: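 Step one, plate 2,000 PGC/ERR cells per well; step two, incubate 6 h at 37 C/5% CO2; step three, pin-transfer compounds; step four, incubate 17.5 h; step five, add CellTiter-Fluor and read fluorescence after 30 min.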

Assay [8] is described as follows: qHTS assay to identify small molecule antagonists of the estrogen related receptor signaling pathway with the pleiotropic PPARgamma coactivator (PGC) from Tox21 10K library (AID 1224841; call rule not given here; further: actives are mostly falling curves and most rising ones were filed inactive; nearly all actives have a fitted effect of over 50% in size). The method, boiled down:
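Antagonism in this quantitative HTS is taken from loss of luciferase signal in PGC/ERR cells. Cells (2,000/well) are treated with compounds in DMSO after a 6 h settling period and read by One-Glo luminescence after 18 h.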

A short description of assay [9]: qHTS assay to identify small molecule agonists of the estrogen related receptor signaling pathway with the pleiotropic PPARgamma coactivator (PGC) from Tox21 10K library (AID 1224842). Further: nearly all actives have a fitted effect of over 15% in size. The method, boiled down: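 PGC/ERR reporter cells (NTP line) were seeded 2,000 per well, rested 6 h at 37 C/5% CO2, then pin-dosed with compounds in DMSO for 18 h at 37 C; luciferase read by One-Glo luminescence after 30 min at room temperature.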

The target in assay [10] is Thyrotropin receptor (Homo sapiens) (UniProt P16473). The assay can be described thus: qHTS assay to identify small molecule agonists of the thyroid stimulating hormone receptor (TSHR) signaling pathway (AID 1224843; calls by dose curve; further: nearly all actives have a fitted effect of over 45% in size). The method, boiled down: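 Cell line HEK293 with TSHR; density 800/well. Exposure 30 min RT. Readout HTRF cAMP (cAMP-d2/anti-cAMP-cryptate), 1 h RT before reading.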

Assay [11] can be described thus: qHTS assay to identify small molecule agonists of the hypoxia (HIF-1) signaling pathway - cell viability counter screen (AID 1224844; calls by dose curve; further: nearly all actives have a fitted effect of over 50% in size). The method, boiled down: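 Tox21 10K compounds were added to HRE-bla ME-180 cells (0.5% dialyzed FBS) and incubated 17 hrs at 37C; ATP-based CellTiter-Glo luminescence then reported cell viability in the same wells.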
Assay [12] in a line: qHTS assay to identify small molecule agonists of H2AX (AID 1224845; active means well fitted activation curve with a large enough effect in the signal ratio in the repeat runs, not every such curve was filed as active; the % refers to the signal ratio). The essentials: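 Wild-type CHO-K1 cells plated overnight, then exposed 3 hr at 37C to compounds at 15 concentrations (0.76% DMSO). Lysed, then HTRF anti-pH2AX(S139)-cryptate/anti-H2AX-d2 detection after 24 hr at room temperature; emissions 665 and 620 nm.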
Assay [13] can be described thus: qHTS assay to identify small molecule agonists of the hypoxia (HIF-1) signaling pathway (AID 1224846; active means well fitted activation curve with a large enough effect in the signal ratio in the repeat runs, not every such curve was filed as active; the % refers to the signal ratio). The method, boiled down: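 Steps: seed ME-180 HRE-bla cells (2,000/well, 0.5% dialyzed FBS); incubate 5 hrs at 37C; pin-transfer compounds or DMSO; incubate 17 hrs; add LiveBLAzer B/G substrate CCF4-AM; measure reporter activation by FRET.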
Assay [14] is described as follows: qHTS assay to identify small molecule agonists of H2AX - cell viability counter screen (AID 1224847; calls by dose curve; further: top concentration of the series differs between compounds; nearly all actives have a fitted effect of over 30% in size). The essentials:
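Cells plated first: CHO-K1, 1000 per well in 10% FBS medium, incubated overnight at 37C. Then 15-point compound titration added (final DMSO 0.76%) for 3 hr. Finally CellTiter-Glo added and luminescence read.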

The nature of assay [15]: qHTS assay to identify small molecule antagonists of the estrogen related receptor (ERR) signaling pathway from Tox21 library (AID 1224848). Further: nearly all actives have a fitted effect of over 50% in size. The essentials: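 Screening used an ERR reporter line supplied by NTP, exposed for 18 h at 37 C to library compounds delivered in DMSO. Signal was luciferase luminescence developed with ONE-Glo at room temperature for 30 min.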
Assay [16] is described as follows: qHTS assay to identify small molecule agonists of the estrogen related receptor (ERR) signaling pathway from Tox21 library (AID 1224849; calls by dose curve; further: nearly all actives have a fitted effect of over 15% in size). Particulars: ERR reporter cell line, ONE-Glo luciferase, 18 h; at 92.4 µM (top of the series) unless noted. The method, boiled down:
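Agonist signal is luciferase luminescence from an ERR reporter cell line treated 18 h at 37 C with DMSO-dissolved compounds, read 30 min after ONE-Glo addition at room temperature.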

A short description of assay [17]: qHTS RealTime-Glo MT Cell Viability Assay in HepG2 cells - 24 hour (AID 1224867). Further: nearly all actives have a fitted effect of over 50% in size. The essentials:
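HepG2 cells (600/well) were dispensed with RealTime-Glo reagents, incubated 5 h at 37 °C, then treated with compounds in DMSO for up to 40 h. Nonlytic NanoLuc luminescence reflecting viable cells was read at each stated time point.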

Assay [18] is described as follows: qHTS RealTime-Glo MT Cell Viability Assay in HEK293 cells - 32 hour (AID 1224868). The method, boiled down: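 HEK293 cells seeded with NanoLuc/prosubstrate reagent, rested 5 h at 37 C, then dosed and kept at 37 C up to 40 h. Nonlytic real-time luminescence from viable cells read at 0, 8, 16, 24, 32 and 40 h.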
Assay [19] is described as follows: A CellTox Green Cytotoxicity Assay to monitor cytotoxicity in HEK293 cells - 0 hour (AID 1224869). Further: nearly all actives have a fitted effect of over 50% in size. Further: potency means the concentration at half of the fitted maximal effect. The method, boiled down:
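Cytotoxicity was tracked continuously in HEK293 cells by a DNA-binding dye excluded from viable cells. Compounds were transferred in DMSO 5 h after seeding; fluorescence was recorded at intervals up to 40 h.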

Assay [20] is described as follows: qHTS RealTime-Glo MT Cell Viability Assay in HepG2 cells - 40 hour (AID 1224870). Further: nearly all actives have a fitted effect of over 50% in size. The essentials: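 HepG2 cells mixed with RealTime-Glo MT reagents (NanoLuc plus cell-permeant prosubstrate) were seeded at 600 cells/well, incubated 5 h at 37 C/5% CO2, then pinned with compounds in DMSO; nonlytic luminescence tracked viability during 40 h treatment.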
On the % scale 0 is the no-effect control and ±100 the full control effect.

Sequence of Nuclear receptor subfamily 1 group I member 3 (Homo sapiens) (Q14994 whole entry, looked up): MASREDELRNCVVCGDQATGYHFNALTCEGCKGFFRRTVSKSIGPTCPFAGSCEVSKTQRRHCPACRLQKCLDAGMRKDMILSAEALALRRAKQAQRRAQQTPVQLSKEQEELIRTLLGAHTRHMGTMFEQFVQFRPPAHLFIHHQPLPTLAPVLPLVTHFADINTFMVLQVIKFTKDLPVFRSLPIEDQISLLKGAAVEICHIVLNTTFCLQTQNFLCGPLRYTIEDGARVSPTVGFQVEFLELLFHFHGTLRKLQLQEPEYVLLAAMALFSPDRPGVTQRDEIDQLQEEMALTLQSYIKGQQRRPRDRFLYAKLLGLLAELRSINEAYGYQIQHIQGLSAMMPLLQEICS
Sequence of Luciferin 4-monooxygenase (Photinus pyralis) (P08659 whole entry, looked up): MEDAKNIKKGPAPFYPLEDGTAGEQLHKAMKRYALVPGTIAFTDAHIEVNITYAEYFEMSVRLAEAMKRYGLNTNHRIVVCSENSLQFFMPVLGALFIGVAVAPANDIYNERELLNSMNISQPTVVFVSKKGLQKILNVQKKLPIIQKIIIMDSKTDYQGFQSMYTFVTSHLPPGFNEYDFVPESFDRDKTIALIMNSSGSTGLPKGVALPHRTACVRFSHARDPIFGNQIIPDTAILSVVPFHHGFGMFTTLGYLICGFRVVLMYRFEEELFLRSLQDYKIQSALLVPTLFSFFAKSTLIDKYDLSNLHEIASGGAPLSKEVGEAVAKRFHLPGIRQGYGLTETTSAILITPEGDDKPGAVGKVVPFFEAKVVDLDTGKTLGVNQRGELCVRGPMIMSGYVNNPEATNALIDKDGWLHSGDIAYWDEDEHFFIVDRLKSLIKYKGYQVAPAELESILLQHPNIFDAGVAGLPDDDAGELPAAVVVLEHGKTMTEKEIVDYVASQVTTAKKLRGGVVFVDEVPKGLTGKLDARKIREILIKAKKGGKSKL
Sequence of Thyrotropin receptor (Homo sapiens) (P16473 whole entry, looked up): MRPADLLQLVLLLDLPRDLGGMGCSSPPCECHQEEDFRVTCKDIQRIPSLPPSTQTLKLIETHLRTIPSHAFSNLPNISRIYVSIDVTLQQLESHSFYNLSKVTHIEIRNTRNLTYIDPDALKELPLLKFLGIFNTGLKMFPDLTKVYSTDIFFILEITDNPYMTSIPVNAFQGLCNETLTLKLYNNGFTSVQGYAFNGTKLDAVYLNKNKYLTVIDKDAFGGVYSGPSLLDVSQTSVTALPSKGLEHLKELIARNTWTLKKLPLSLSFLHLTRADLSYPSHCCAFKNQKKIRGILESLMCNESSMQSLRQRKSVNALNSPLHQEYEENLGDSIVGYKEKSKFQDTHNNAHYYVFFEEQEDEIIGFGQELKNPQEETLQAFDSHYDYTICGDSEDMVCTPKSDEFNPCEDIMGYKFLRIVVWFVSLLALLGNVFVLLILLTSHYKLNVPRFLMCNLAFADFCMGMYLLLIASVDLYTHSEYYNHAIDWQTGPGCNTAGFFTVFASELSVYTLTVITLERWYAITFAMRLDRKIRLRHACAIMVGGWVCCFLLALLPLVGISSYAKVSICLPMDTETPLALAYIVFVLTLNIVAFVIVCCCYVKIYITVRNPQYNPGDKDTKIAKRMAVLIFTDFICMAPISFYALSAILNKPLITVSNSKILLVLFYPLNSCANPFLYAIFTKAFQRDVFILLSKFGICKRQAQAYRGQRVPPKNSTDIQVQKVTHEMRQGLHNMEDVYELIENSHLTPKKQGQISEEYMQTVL

As to `CC(C)(C)C(=O)O`, the Potency result in [1], in assay [2], in [3], in assay [4], in [5] and in assay [6] was “inactive” in each case. In addition, the Potency entry in assay [7], in assay [8], in assay [9], in assay [10], in assay [11] and in assay [12] was “inactive” in each case. Also, the Potency result in [14], in assay [15], in assay [17], in assay [18], in [19] and in assay [20] was “inactive” each time. Also, in assay [13], the outcome was inactive. Moreover, the activity change, positive = activation in assay [16] was 3.7%.
Turning to `CO[C@H]1O[C@H](CO)[C@@H](O)[C@H](O)[C@H]1O`, the Potency result in assay [1], in [2], in assay [3], in [4], in assay [5] and in assay [6] was “inactive” in each case. Besides, the Potency result in [7], in assay [8], in [9], in assay [10], in assay [12] and in assay [15] was “inactive” throughout. The Potency result in assay [17], in assay [18] and in assay [20] was “inactive” each time. For the same compound, in assay [13], the compound was classed as inactive. Besides, in assay [16], the activity change, positive = activation was 10.5%.
On to `C=CC(C)(O)CCCC(C)CCCC(C)CCCC(C)C` (stereo not drawn), for which the Potency entry in assay [1], in [2], in [3], in assay [4], in assay [5] and in assay [6] was “inactive” each time. The Potency entry in [7], in assay [8], in [9], in [10], in assay [12] and in assay [14] was “inactive” throughout. Also, the Potency result in [15], in assay [17], in [18], in [19] and in assay [20] was “inactive” throughout. Further, the result in assay [13] was inactive. Besides, the activity change, positive = activation in [16] is -0.948%.
For `c1cnc2c(n1)CCCC2`, the Potency result in [1], in assay [2], in assay [3], in assay [4], in assay [5] and in assay [6] was “inactive” each time. The Potency entry in [7], in assay [8], in [9], in [10], in assay [11] and in assay [12] was “inactive” each time. For the same compound, the Potency result in [15], in [18] and in assay [20] was “inactive” throughout. Besides, the outcome in assay [13] was inactive. Moreover, in assay [16], the activity change, positive = activation is 3.42%. The Potency in assay [19] is 43.6 µM (active).
`O=c1[nH]c2ccc(S(=O)CCN3CCC(Cc4ccc(F)cc4)CC3)cc2o1` (stereo not drawn): the Potency entry in assay [1], in assay [2], in assay [3], in assay [4], in assay [5] and in assay [6] was “inactive” throughout. The Potency result in assay [7], in assay [8], in assay [9], in assay [10], in [11] and in [12] was “inactive” throughout. The Potency result in [19] and in assay [20] was “inactive” in each case. The result in assay [13] was inactive. The activity change, positive = activation in assay [16] is -29.7%.
Regarding `N#C[C@@H]1C[C@@H]2C[C@@H]2N1C(=O)[C@@H](N)C12CC3CC(CC(O)(C3)C1)C2`, the Potency entry in assay [1], in assay [2], in assay [3], in [4], in [5] and in assay [6] was “inactive” in each case. Besides, the Potency result in assay [7], in assay [8], in assay [9], in [10], in assay [11] and in assay [12] was “inactive” in each case. Further, the Potency result in [15], in assay [18], in assay [19] and in [20] was “inactive” each time. In assay [13], the result was inactive. Moreover, the activity change, positive = activation in [16] is 0.254% [at 42.5 µM].
